The text below walks through data of PubChem BioAssay (EPA / NIEHS).

Molecules are shown by their SMILES. Inconclusive results are not listed. Active and inactive are the calls of the source. The calls were made as follows, unless noted: active = hit-call score of the fitted dose curve at least 0.9, where 1 is the maximum; inconclusive = response in the unintended direction; inactive = score below 0.9.

Assay [1] in a line: TOX21_p53_BLA_p2_viability: Viability Assessment in the Tox21 HCT-116 p53 Agonism Beta-lactamase Assay, Phase 2 (AID 2283591).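 Also: actives lower the ATP signal meaning cytotoxicity.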 The essentials:
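HCT116 p53-bla cells, 4000/well, dosed after 5 h plating (217-fold dilution of DMSO stocks) and incubated 16 h at 37C. Viability taken as cellular ATP by CellTiter-Glo luminescence after 30 min RT; signal loss marks cytotoxicity.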

Assay [2] has as its target Cellular tumor antigen p53 (Homo sapiens) (UniProt P04637). As to the kind of experiment: TOX21_p53_BLA_p2_ratio: Tox21 HCT-116 p53 Agonism Beta-lactamase Assay, Ratio, Phase 2 (AID 2283592). The essentials: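 HCT-116 cells with p53-responsive beta-lactamase reporter, 4000 cells/well, preincubated 5 h, then compound in DMSO (217-fold dilution) for 16 h at 37C. CCF4-AM substrate 2 h at room temperature; 460/530 nm emission ratio fitted upward versus DMSO.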

A short description of assay [3]: TOX21_p53_BLA_p3_viability: Viability Assessment in the Tox21 HCT-116 p53 Agonism Beta-lactamase Assay, Phase 3 (AID 2283593).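 Also: cells exposed to compound for 16 h before reading.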 The essentials:
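HCT116 cells, 4000/well, dosed 5 h after plating by pin transfer (217-fold dilution from DMSO stock) and incubated 16 h at 37C, 5% CO2. Viability read as ATP luminescence with CellTiter-Glo after 30 min at room temperature.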

In assay [4] the target is Cellular tumor antigen p53 (Homo sapiens) (UniProt P04637). The assay is described as follows: TOX21_p53_BLA_p3_ratio: Tox21 HCT-116 p53 Agonism Beta-lactamase Assay, Ratio, Phase 3 (AID 2283596). The essentials: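 HCT116 p53-bla cells (4000/well) given compound in DMSO (217-fold dilution) after 5 h, incubated 16 h at 37C. CCF4-AM substrate 2 h at room temperature; 460/530 nm emission ratio, gain fitted against DMSO.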

Assay [5] in a line: TOX21_p53_BLA_p4_viability: Viability Assessment in the Tox21 HCT-116 p53 Agonism Beta-lactamase Assay, Phase 4 (AID 2283597).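 Also: hits lower the luminescence signal meaning cytotoxicity.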 Put shortly:
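HCT-116 p53-bla cells, 4000/well, dosed after 5 h attachment and incubated 16 h at 37 °C, 5% CO2. Viability from CellTiter-Glo ATP luminescence after 30 min at room temperature, taken after the beta-lactamase read; loss of signal indicates cytotoxicity.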

For assay [6], the target named is Cellular tumor antigen p53 (Homo sapiens) (UniProt P04637). The assay is described as follows: TOX21_p53_BLA_p5_ratio: Tox21 HCT-116 p53 Agonism Beta-lactamase Assay, Ratio, Phase 5 (AID 2283599). The essentials: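 HCT-116 p53-bla cells (4000/well) plated 5 h, dosed with compound (217-fold DMSO dilution) for 16 h at 37 C; CCF4-AM substrate 2 h at room temperature. Activity is the 460/530 nm emission ratio (405 nm excitation), fitted in gain-of-signal direction versus DMSO.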

The nature of assay [7]: TOX21_p53_BLA_p5_viability: Viability Assessment in the Tox21 HCT-116 p53 Agonism Beta-lactamase Assay, Phase 5 (AID 2283600). Put shortly: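 HCT-116 p53 beta-lactamase reporter cells, 4000/well, were exposed to compound (pin transfer, 217-fold dilution) for 16 hours at 37C. Cellular ATP was read by CellTiter-Glo luminescence after 30 min at room temperature.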
Assay [8] concerns the target Cellular tumor antigen p53 (Homo sapiens) (UniProt P04637). The assay is described as follows: TOX21_p53_BLA_p4_ratio: Tox21 HCT-116 p53 Agonism Beta-lactamase Assay, Ratio, Phase 4 (AID 2283601). The essentials: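 HCT-116 p53 beta-lactamase reporter cells (4000/well) preincubated 5 h, then compound (217-fold dilution of DMSO stock) for 16 h at 37C. CCF4-AM substrate added 2 h at room temperature; 460/530 nm emission ratio fitted upward versus DMSO.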

A further assay concerns the target THRA (gene 7067) (UniProt P10827). As to the kind of experiment: TOX21_TRA_COA_Antagonist_Followup_ratio: Tox21 Thyroid Hormone Receptor alpha Antagonism through Coactivator Recruitment Follow-Up Assay, Ratio (AID 2283953). Put shortly: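 This follow-up to the GH3 luciferase screen checks specificity in a cell-free format. It measures SRC-2 coactivator peptide binding to TRα LBD by TR-FRET and scores loss of ratio signal relative to DMSO.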

Assay [9] is described as follows: TOX21_TRB_BLA_Antagonist_Followup_viability: Viability Assessment in the Tox21 Thyroid Hormone Receptor beta Antagonism Beta-lactamase (BLA) Follow-Up Assay (AID 2283961). The essentials: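 HEK293T cells with GAL4-human TRβ LBD and UAS-bla reporter, 3,000 cells/well in 2% charcoal-stripped FBS medium; 11-point concentrations in triplicate, 18 h at 37C. Viability from ATP by CellTiter-Glo luminescence, 30 min RT, same plates.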

For a further assay, the target named is THRB (gene 7068) (UniProt P10828). As to the kind of experiment: TOX21_TRB_COA_Antagonist_Followup_ratio: Tox21 Thyroid Hormone Receptor beta Antagonism through Coactivator Recruitment Follow-Up Assay, Ratio (AID 2283967). Put shortly:
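Cell-free TR-FRET: GST-TRb LBD (5.0 nM) with fluorescein-SRC-2 peptide (200 nM) and Tb anti-GST antibody (2 nM), 0.10% BSA. 520:495 nm emission ratio normalized to DMSO (0%) and T3 (100%).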

Assay [10] is described as follows: TOX21_TR_RXR_BLA_Antagonist_Followup_viability: Viability Assessment in the Tox21 Thyroid Hormone Receptor beta Retinoid X Receptor alpha (RXRa) Antagonism Beta-lactamase (BLA) Follow-Up Assay (AID 2283979). The essentials:
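RXRa-bla HEK293T cells (2,500/well, phenol red-free DMEM, 2% charcoal-stripped FBS) were attached 5 h, then exposed to compounds at 11 concentrations in triplicate for 16 h at 37C. Viability measured by CellTiter-Glo ATP luminescence, bidirectional fitting versus DMSO.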

Assay [11] in a line: CCTE_Harrill_HTTr_Viability_MCF7: CCTE's 6-hour Cell Viability Assessment for the High-Throughput Transcriptomics (HTTr) Platform, in MCF-7 cells cultured in DMEM + 10% fetal bovine serum, Harrill Lab (AID 2284010; active = hit-call score of the fitted dose curve at least 0.9, where 1 is the maximum; inactive = score below 0.9). The essentials:
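Viability measured through PI dye exclusion by high-content imaging at 6 h post-dosing.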

Assay [12] is described as follows: CCTE_Harrill_HTTr_Apoptosis_MCF7: CCTE's 6-hour Apoptosis Assessment for the High-Throughput Transcriptomics (HTTr) Platform, in MCF-7 cells cultured in DMEM + 10% fetal bovine serum, Harrill Lab (AID 2284011; active = hit-call score of the fitted dose curve at least 0.9, where 1 is the maximum; inactive = score below 0.9). The essentials: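 MCF-7 cells in DMEM + 10% FBS exposed 6 h to chemicals over an eight-point dilution series. Caspase-3/7 activation imaged by high-content CellEvent Green staining; fitted bidirectionally versus DMSO.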

Assay [13] deals with PGR (gene 5241) (UniProt P06401). The assay is described as follows: TOX21_PR_BLA_Followup_Antagonist_ratio: Tox21 HEK293 Progesterone Receptor (PR) Antagonism Beta-lactamase Follow-Up Assay, Ratio (AID 2283934). The essentials: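 Antagonist mode used 1 nM R5020 (final) as agonist on a beta-lactamase reporter line in HEK293T cells. Activity was taken from the substrate cleavage ratio after 16 hr exposure.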

Assay [14] is described as follows: TOX21_PR_BLA_Followup_Agonist_viability: Viability Assessment in the Tox21 HEK293 Progesterone Receptor (PR) Agonism Beta-lactamase Follow-Up Assay (AID 2283935).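 Also: signal loss means lower viability so actives are cytotoxic.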 The essentials:
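Multiplexed viability counter-screen: ATP-coupled luciferase signal measured after 30 min at room temperature, following 16 hr compound treatment of PR-UAS-bla HEK293T cells grown in charcoal-stripped serum.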

Assay [15] is described as follows: TOX21_PR_BLA_Followup_Antagonist_viability: Viability Assessment in the Tox21 HEK293 Progesterone Receptor (PR) Antagonism Beta-lactamase Follow-Up Assay (AID 2283936).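 Also: hits lower the luminescence signal meaning cytotoxicity.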 The essentials:
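PR-UAS-bla HEK293T cells (3,000/well, 2% charcoal-stripped FBS) given compound plus R5020 agonist, 16 h at 37C. CellTiter-Glo added after bla read, 30 min at room temperature; luminescence loss indicates cytotoxicity.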

Assay [16] addresses PGR (gene 5241) (UniProt P06401). As to the kind of experiment: TOX21_PR_LUC_Followup_Antagonist: Tox21 HEK293 Progesterone Receptor (PR) Antagonism Luciferase Follow-Up Assay (AID 2283938).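 Also: curve fitted upward as signal gain over DMSO baseline despite antagonist label.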 Put shortly: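 HEK293-PR-A-luc cells, 3,000/well, preincubated 5 h at 37C before compound addition in DMSO; 16 h compound exposure at 37C. ONE-Glo luciferase luminescence read after 30 min at room temperature, fitted relative to DMSO baseline.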

A short description of assay [17]: TOX21_PR_LUC_Followup_Agonist_viability: Viability Assessment in the Tox21 HEK293 Progesterone Receptor (PR) Agonism Luciferase Follow-Up Assay (AID 2283941).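 Also: loss of signal means cytotoxicity so actives lower viability.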 Put shortly: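 Luminescent ATP quantitation (CellTiter-Glo) serves as the read-out; a drop flags cytotoxic compounds. Cells are HEK293-PR-A-luc grown in 10% charcoal-stripped FBS, plated 3,000/well, and exposed to compound for 16 h.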

Cellular tumor antigen p53 (Homo sapiens), sequence (P04637 whole entry, looked up): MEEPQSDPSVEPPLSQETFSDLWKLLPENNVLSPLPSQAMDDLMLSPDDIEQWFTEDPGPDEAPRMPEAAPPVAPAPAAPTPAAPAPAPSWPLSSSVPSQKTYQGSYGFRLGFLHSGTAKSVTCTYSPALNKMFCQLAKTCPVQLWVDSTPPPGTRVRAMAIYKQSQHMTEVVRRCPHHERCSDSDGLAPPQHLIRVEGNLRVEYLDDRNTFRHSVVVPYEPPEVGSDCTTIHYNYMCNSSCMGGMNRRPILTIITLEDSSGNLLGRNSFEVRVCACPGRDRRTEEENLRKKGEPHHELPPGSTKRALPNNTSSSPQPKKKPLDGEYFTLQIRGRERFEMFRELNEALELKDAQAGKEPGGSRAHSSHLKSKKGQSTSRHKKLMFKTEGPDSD
PGR (gene 5241), sequence (P06401 whole entry, looked up): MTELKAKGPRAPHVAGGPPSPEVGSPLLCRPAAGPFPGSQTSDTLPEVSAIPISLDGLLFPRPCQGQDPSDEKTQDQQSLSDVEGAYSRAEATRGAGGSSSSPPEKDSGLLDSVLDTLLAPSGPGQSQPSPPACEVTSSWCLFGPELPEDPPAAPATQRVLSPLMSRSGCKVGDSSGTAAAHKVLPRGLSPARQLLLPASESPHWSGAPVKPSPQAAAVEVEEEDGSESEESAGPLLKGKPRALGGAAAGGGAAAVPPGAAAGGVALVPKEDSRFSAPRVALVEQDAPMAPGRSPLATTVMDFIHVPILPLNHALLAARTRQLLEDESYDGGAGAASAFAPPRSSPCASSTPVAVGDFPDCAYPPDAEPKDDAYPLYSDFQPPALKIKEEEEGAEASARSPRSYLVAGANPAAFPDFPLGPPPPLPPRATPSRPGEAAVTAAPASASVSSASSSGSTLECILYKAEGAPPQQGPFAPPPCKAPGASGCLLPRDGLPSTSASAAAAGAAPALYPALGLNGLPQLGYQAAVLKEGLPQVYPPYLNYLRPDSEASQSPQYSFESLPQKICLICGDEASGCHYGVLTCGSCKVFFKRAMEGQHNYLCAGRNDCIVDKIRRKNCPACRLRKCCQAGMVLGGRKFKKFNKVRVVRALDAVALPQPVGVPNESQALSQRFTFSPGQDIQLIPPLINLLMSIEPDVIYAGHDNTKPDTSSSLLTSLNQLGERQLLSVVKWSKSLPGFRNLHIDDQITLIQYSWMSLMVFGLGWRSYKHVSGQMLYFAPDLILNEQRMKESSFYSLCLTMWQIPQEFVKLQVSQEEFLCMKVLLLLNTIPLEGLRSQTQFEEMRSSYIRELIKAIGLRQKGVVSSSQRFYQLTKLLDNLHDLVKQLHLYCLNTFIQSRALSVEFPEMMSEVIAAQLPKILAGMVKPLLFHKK
THRA (gene 7067), sequence (P10827 whole entry, looked up, the tested form may be a part): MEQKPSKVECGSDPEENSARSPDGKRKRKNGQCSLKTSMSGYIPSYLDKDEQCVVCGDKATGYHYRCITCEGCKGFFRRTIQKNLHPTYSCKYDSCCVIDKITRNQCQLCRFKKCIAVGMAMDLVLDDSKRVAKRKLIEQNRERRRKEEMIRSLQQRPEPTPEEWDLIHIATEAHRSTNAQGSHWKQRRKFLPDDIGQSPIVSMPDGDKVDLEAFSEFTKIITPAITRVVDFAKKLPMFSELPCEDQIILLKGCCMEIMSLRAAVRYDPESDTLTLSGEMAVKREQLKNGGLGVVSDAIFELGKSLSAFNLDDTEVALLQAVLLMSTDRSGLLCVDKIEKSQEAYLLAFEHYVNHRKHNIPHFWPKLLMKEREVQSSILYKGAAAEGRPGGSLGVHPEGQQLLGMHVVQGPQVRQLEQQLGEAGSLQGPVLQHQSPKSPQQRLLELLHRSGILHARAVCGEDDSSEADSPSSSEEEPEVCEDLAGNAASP
THRB (gene 7068), sequence (P10828 whole entry, looked up, the tested form may be a part): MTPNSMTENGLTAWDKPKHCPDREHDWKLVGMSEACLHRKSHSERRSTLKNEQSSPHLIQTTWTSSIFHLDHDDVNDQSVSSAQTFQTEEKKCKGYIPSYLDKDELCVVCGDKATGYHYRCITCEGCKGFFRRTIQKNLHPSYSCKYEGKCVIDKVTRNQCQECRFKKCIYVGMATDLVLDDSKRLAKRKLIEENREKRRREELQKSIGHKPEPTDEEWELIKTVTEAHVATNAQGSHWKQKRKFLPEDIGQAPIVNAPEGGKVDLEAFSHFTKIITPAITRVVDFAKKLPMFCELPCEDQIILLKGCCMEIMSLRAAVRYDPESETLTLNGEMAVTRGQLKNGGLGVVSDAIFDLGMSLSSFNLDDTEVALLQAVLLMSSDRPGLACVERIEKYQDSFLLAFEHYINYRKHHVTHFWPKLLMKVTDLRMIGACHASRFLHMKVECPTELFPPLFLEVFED

Take `CCCC(=O)O[C@]1(C(=O)CCl)[C@@H](C)C[C@H]2[C@@H]3CCC4=CC(=O)C=C[C@]4(C)[C@@]3(F)C(=O)C[C@@]21C`: the result in assay [1], in assay [2], in [3], in assay [4], in [5] and in assay [6] was inactive. Further, the call (in assay [7]; in [8]; with THRA (gene 7067); in assay [9]; with THRB (gene 7068); in [10]) was inactive.

Take `O=C(O)CN(CCN(CC(=O)O)CC(=O)O)CC(=O)O`: the compound was classed as inactive in assay [1], in assay [2], in assay [3], in assay [4], in assay [5] and in assay [6]. Further, the call in assay [7], in [8], in assay [11] and in assay [12] was inactive.

What is called AC50 is the concentration giving half of the maximal activity seen. For the compound `Cc1nc2sccn2c(=O)c1CCN1CCC(=C(c2ccc(F)cc2)c2ccc(F)cc2)CC1`, the AC50 was 37.8 µM (active) in [1], 36.5 µM (active) in assay [2], 8.52 µM (active) in assay [3] and 23 µM (active) in assay [5]. Also, the result in assay [4], in assay [6], in assay [7] and in assay [8] was inactive.

Regarding `O=C1Cc2cc(CCN3CCN(c4nsc5ccccc45)CC3)c(Cl)cc2N1`, the call in assay [1], in [2], in assay [3], in [4], in assay [5] and in assay [6] was inactive. For the same compound, the outcome in assay [7] and in assay [8] was inactive.

As to `C#C[C@]1(O)CC[C@H]2[C@@H]3CCc4cc(OC5CCCC5)ccc4[C@H]3CC[C@@]21C`, the call in assay [1], in assay [2], in assay [3], in assay [4], in assay [5] and in assay [6] was inactive. Further, the outcome in assay [8], in assay [14], in assay [15] and in [17] was inactive. Besides, the AC50 was 37.8 µM (active) in [7], 13.6 µM (active) with PGR (gene 5241) [13] and 16.2 µM (active) with PGR (gene 5241) [16].

In the case of `CC(=O)Oc1ccc2c(c1)CC[C@@H]1[C@@H]2CC[C@]2(C)[C@@H](O)CC[C@@H]12`, the call in [1], in assay [2], in assay [3], in assay [4], in [5] and in assay [6] was inactive. For the same compound, the compound was classed as inactive in [7], in assay [8], in [14] and in assay [15]. Moreover, the AC50 with PGR (gene 5241) [13] was 0.846 µM (active); in the assay with PGR (gene 5241) [16] it was 0.449 µM (active).

In the case of `Cc1ccc(/C=N/n2c(-c3ccccc3)csc2=S)cc1`, the result in assay [1], in assay [2], in [3], in assay [4], in [5] and in assay [6] was inactive. Besides, the outcome (in assay [7]; in assay [8]; in [14]; in assay [15]; in the assay with PGR (gene 5241) [16]; in assay [17]) was inactive. The AC50 with PGR (gene 5241) [13] was 23 µM (active).

Turning to `Cc1nc(Nc2ncc(C(=O)Nc3c(C)cccc3Cl)s2)cc(N2CCN(CCO)CC2)n1`, the result in assay [1] and in [7] was inactive. Further, the AC50 in [2] was 26.8 µM (active); in assay [3] it was 33.4 µM (active); in assay [4], 36.5 µM (active); in [5], 35.5 µM (active); in assay [6], 32.7 µM (active); in assay [8] it was 22.8 µM (active).

For the compound `CC(C)(C)CC(C)(C)c1ccc(O)c(Cc2ccc(Cl)cc2Cl)c1`, the AC50 was 23 µM (active) in assay [1]; 35.4 µM (active) in assay [2]; 20.1 µM (active) in assay [3]; 30.9 µM (active) in assay [4]; 10.9 µM (active) in assay [5]; 28.1 µM (active) in assay [6]. Moreover, the AC50 in assay [7] was 13.8 µM (active). In addition, in [8], the outcome was inactive.
